Laboratory results published in PubChem BioAssay AID463173 (ICCB-Longwood Screening Facility, Harvard Medical School, 2010).
The whole screen tested about 52,000 compounds, of which about 1,700 (3.3%) were called active. The sample holds actives, similar compounds and a random draw of the others, so the mix is not that of the screen. Values without a mark were called inactive. Cut-off read from the data, not from the text of the source: active = survival mostly below about 52% (no sharp cut-off); inactive = mostly above about 56%.

The compounds below were run on Wild type (assay: growth inhibition of S. aureus wild type versus tarO mutant, primary screen, teichoic acid synthesis inhibitors, RN4220, OD600 (AID 463173)). Conditions: S. aureus RN4220 wild type/DeltatarO growth, OD600, 18 h, stronger effect = lower value, screened at 18.75 µg/mL (by protocol).

In order of rising survival:
1. COc1ccc(-c2cc(C(F)(F)F)nc(SCC(=O)N(C)Cc3ccccc3)n2)cc1OC  45%
2. Cc1ccc(CNc2ncnc3c2nnn3C)cc1  49%
3. Cc1ccc(CNC(=O)c2ccc(CSCc3ccccc3Cl)o2)cc1  49%
4. CCn1cc(S(=O)(=O)c2cccc(Cl)c2)c(=O)c2cc(F)c(N3CCC(C)CC3)cc21  57%
5. Nc1nc2nc(-c3ccccc3)cc(=O)n2[nH]1  59%
6. Cc1cccc(CCn2c(=O)c3ccccc3n(Cc3ccccc3C)c2=O)c1  59%
7. Cc1ccc2sc(N(Cc3cccnc3)C(=O)CCOc3ccccc3)nc2c1C  63%
8. CCCCOc1ccc(CNC(=O)c2cc3n(n2)CCCN(Cc2ccc(C)cc2)C3=O)cc1  63%
9. CC(C)CN(CCCNC(=O)c1cc(=O)[nH]c2ccc(S(=O)(=O)N3CCCCCC3)cc12)CC(C)C  68%
10. COc1ccc2oc(=O)c(C(=O)Nc3cccc(C(=O)O)c3)cc2c1  68%
11. COC(=O)c1sccc1S(=O)(=O)N(CC(=O)Nc1cccc(C)c1C)c1ccc(C)c(C)c1  69%
12. CCOc1ccccc1CNC(=O)CCc1c(C)nn(-c2ccc(N3CCCC3)nn2)c1C  71%
13. CC1(C)CC(=O)c2cc(C(=O)Nc3ccc(Cl)cc3)c(=O)[nH]c2C1  71%
14. CCOc1ccc(S(=O)(=O)Nc2cccc(-c3ccc(OCC)nn3)c2)cc1  71%
15. CCOC(=O)c1ccc(CN(Cc2ccc(Br)cc2)S(=O)(=O)c2cccc(C(F)(F)F)c2)cc1  72%
16. CC1CCN(c2ncnc3c2c(-c2ccccc2)cn3-c2ccc(Br)cc2)CC1  72%
17. COc1cccc(CN2C(=O)c3ccccc3Sc3ccc(C(=O)OCc4ccco4)cc32)c1  72%
18. COc1cc(Cl)c(C)cc1NC(=O)CSCc1nc(-c2ccc(OC)c(OC)c2)no1  73%
19. CCCNC(=O)Cn1nc(-c2ccc(OC)cc2)c2cnc3ccc(F)cc3c21  73%
20. O=C(CCn1c(=O)c2ccccc2n(Cc2cccc(Cl)c2)c1=O)NCCc1ccccc1  74%
21. Cc1nn2c(=O)cc(COC(=O)c3ccc(NC(=O)c4ccc(C(C)(C)C)cc4)cc3)nc2s1  74%
22. CCc1ccccc1NC(=O)Cn1nc(C(F)(F)F)c2c1CCC2  74%
23. COC(=O)c1sccc1S(=O)(=O)N(CC(=O)NCc1ccc(C)cc1)c1ccc(C)c(C)c1  74%
24. Cn1c(=O)n(C)c2cc(N3CCOCC3)c(NC(=O)c3ccc(C(C)(C)C)cc3)cc21  75%
25. CCOc1ccccc1NC(=O)N1CCc2c(sc3c2CCCC3)C1c1ccccc1 (centres undefined)  75%
26. CC(=O)c1cccc(NC(=O)C2CCN(S(=O)(=O)c3ccc4[nH]c(=O)ccc4c3)CC2)c1  75%
27. COc1ccc(CC(=O)Nc2c(C(=O)N3CCN(c4ccccc4)CC3)oc3ccccc23)cc1OC  76%
28. COC(=O)c1sccc1S(=O)(=O)N(CC(=O)NCc1ccc(F)cc1)c1ccc(C)c(C)c1  76%
29. CC(=O)c1cccc(NC(=O)c2cc(-c3ccc4c(c3)OCCO4)on2)c1  77%
30. COC(=O)c1sccc1S(=O)(=O)N(CC(=O)Nc1cc(C)ccc1C)c1ccc(C)c(C)c1  78%
31. COC(=O)c1sccc1S(=O)(=O)N(CC(=O)Nc1c(C)cccc1C)c1ccc(C)c(C)c1  78%
32. COc1ccc(NC(=O)CCc2c(C)nc3c(-c4ccc(F)cc4)c(C)nn3c2C)c(OC)c1  78%
33. Cc1cccc(NC(=O)c2cc(-c3ccc4c(c3)OCCO4)on2)c1  78%
34. CCCCNC(=O)c1cc(-c2ccc(OC)cc2)nc2n[nH]c(-c3cccc([N+](=O)[O-])c3)c12  80%
35. COc1ccc(CC(=O)NCC(c2ccc(N(C)C)cc2)N2CCOCC2)cc1 (centres undefined)  81%
36. Cc1ccc(-c2cc(C(=O)Oc3ccc(C#N)cc3)no2)cc1C  82%
37. O=c1c2ccccc2n(Cc2c(F)cccc2Cl)c(=O)n1CCc1ccccc1  83%
38. O=C(NCC(c1ccco1)S(=O)(=O)c1cccs1)c1ccc(C(F)(F)F)cc1 (centres undefined)  83%
39. O=C(CSc1nc(-c2ccc(F)cc2)cc(C(F)(F)F)n1)NCc1ccccc1  84%
40. COc1cc(NC(=O)CSc2ncc(S(=O)(=O)c3ccc(Br)cc3)c(=O)[nH]2)cc(OC)c1  84%
41. CCc1ccccc1NC(=O)Cn1nc(C(F)(F)F)c2c1CCCC2  84%
42. COc1ccc(Cl)cc1NC(=O)Cn1nc(C(F)(F)F)c2c1CCC2  84%
43. Cc1nn2c(-c3ccccc3)cc(-c3ccccc3)nc2c1-c1ccc(Cl)cc1  86%
44. COc1ccc(CNC(=O)c2sc3nc4n(c(=O)c3c2C)CCCCC4)cc1  86%
45. O=C(c1ccc(Cl)cc1)n1nc(-c2ccco2)nc1NCc1cccs1  87%
46. COc1cc(NC(=O)Cn2nc(C(F)(F)F)c3c2CCCC3)c(OC)cc1Cl  87%
47. Cc1cc(C)cc(OC(=O)c2cc(-c3ccc(Cl)cc3)on2)c1  87%
48. O=C(Nc1nc2nc(-c3ccccc3)cc(=O)n2[nH]1)c1ccc(Cl)cc1  88%
49. CCOc1ccc(-n2c(SCC(=O)Nc3ccc(F)cc3)nc3c([nH]c4ccccc43)c2=O)cc1  88%
50. Cn1nnc2c(NCc3ccc(Cl)cc3)ncnc21  88%
51. Cc1ccc(-c2cc(C(=O)Oc3ccc(C#N)cc3)no2)cc1  88%
52. O=C(CSc1nc(-c2ccc(F)cc2)cc(C(F)(F)F)n1)NCCc1ccccc1  89%
53. CCc1c(C)nc2nncn2c1Nc1cccc(C)c1  91%
54. Clc1ccccc1-c1nnc(-c2ccccc2CNc2ccc(Br)cc2)o1  91%
55. Cc1cccc(-c2cc3nc(-c4ccccc4)cc(=O)n3[nH]2)c1  93%
56. CC(C)OCCCn1c(=O)c2ccccc2n2c(-c3cc(Cl)ccc3O)nnc12  94%
57. O=c1c2ccccc2n(Cc2cccc(Cl)c2)c(=O)n1Cc1ccccc1  96%
58. CC(=O)Nc1ccc(Nc2c3c(c(C#N)c4nc5ccccc5n24)CCC3)cc1  100%
59. CSc1cccc(NC(=O)C2CCN(S(=O)(=O)c3ccc4[nH]c(=O)ccc4c3)CC2)c1  101%
60. Cc1ccccc1Cn1c(=O)n(CCCCC(=O)NCCc2ccccc2)c(=O)c2ccccc21  103%
61. CCCCc1nc2c(nnn2Cc2ccccc2)c(=O)[nH]1  104%
62. O=C1NC(=O)C(Nc2ccccc2Cl)S1 (centres undefined)  108%
63. CC(=O)Nc1ccc(NC(=O)c2cc(-c3ccc4c(c3)OCCO4)on2)cc1  109%
64. CCn1c(SCC(=O)OC2CCCCC2)nnc1-c1ccc(OC)cc1  113%
65. Cc1cc(C)c2c(-n3cccc3)c(C(=O)NCCc3ccc(Cl)cc3)sc2n1  118%
66. O=C(CSCc1ccccc1Cl)N/N=C/c1ccc(O)cc1O  122%
67. Cc1cccc(CNS(=O)(=O)c2ccc3[nH]c(=O)ccc3c2)c1  124%
68. CCN(CC)S(=O)(=O)c1ccc(NC(=O)[C@H](CSCc2ccccc2)N2Cc3ccccc3C2=O)cc1  130%
69. O=C(CCCCn1c(=O)c2ccccc2n(Cc2ccccc2Cl)c1=O)NCCc1ccccc1  132%
70. COc1ccc(N2CCN(C(=O)c3ccc(CS(=O)(=O)c4ccc(Br)cc4)o3)CC2)cc1  132%
71. COC(=O)c1sccc1S(=O)(=O)N(CC(=O)Nc1cc(F)ccc1F)c1ccc(C)c(C)c1  133%
72. COc1ccc(-c2cc(C(F)(F)F)nc(SCC(=O)NCCc3ccccc3)n2)cc1  140%
73. CCc1ccc(C(=O)NC2=NC(c3ccccc3F)CC(=O)N2)cc1 (centres undefined)  166%

In the case of `Cc1[nH]n2c(=O)cc(-c3ccccc3Cl)nc2c1-c1ccccc1`, the survival is reported as -13% (active).
With `Cc1[nH]n2c(=O)cc(-c3ccc(Cl)cc3)nc2c1-c1ccccc1` the survival was -17% (active).
In the case of `COc1ccc(-c2cc(C(F)(F)F)nc(SCC(=O)N(C)Cc3ccccc3)n2)cc1`, the survival is reported as -1% (active).
In the case of `CN(Cc1ccccc1)C(=O)CSc1nc(-c2ccc(F)cc2)cc(C(F)(F)F)n1`, the survival is reported as -4% (active).
In the case of `O=c1c2ccccc2n(Cc2ccccc2Cl)c(=O)n1CCc1ccccc1`, the survival is reported as 15% (active).
For `O=c1c2ccccc2n(Cc2cccc(Cl)c2)c(=O)n1CCc1ccccc1`, the survival was 39% (active).
For `Cc1ccccc1Cn1c(=O)n(CCc2ccccc2)c(=O)c2ccccc21`, the survival was 4% (active).
In the case of `COC(=O)c1ccccc1NC(=O)Cn1nc(C(F)(F)F)c2c1CCCC2`, the survival is reported as -5% (active).
With `COc1ccc(Cl)cc1NC(=O)Cn1nc(C(F)(F)F)c2c1CCCC2` the survival was 9% (active).
With `Cn1nnc2c(NCc3ccccc3)ncnc21` the survival was 0% (active).
`CCc1cccc(NC(=O)CN(c2ccc(C)c(C)c2)S(=O)(=O)c2ccsc2C(=O)OC)c1` was tested, and the survival was -6% (active).
For `COC(=O)c1sccc1S(=O)(=O)N(CC(=O)Nc1ccc(C)c(F)c1)c1ccc(C)c(C)c1`, the survival was -1% (active).
`COC(=O)c1sccc1S(=O)(=O)N(CC(=O)NCc1ccccc1)c1ccc(C)c(C)c1` was tested, and the survival was 14% (active).
For `Cc1cccc(OC(=O)c2cc(-c3ccc(C)c(C)c3)on2)c1`, the survival was -7% (active).
`Cc1cccc(OC(=O)c2cc(-c3ccc4c(c3)OCCO4)on2)c1` was tested, and the survival was -7% (active).
For `Cc1cc(C)cc(OC(=O)c2cc(-c3ccc4c(c3)OCCO4)on2)c1`, the survival was -7% (active).
